About 10 (0.005%) of roughly 190,000 compounds were called active.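 The calls were made as follows: active = activation factor of 2 or more at 20 µM, relative to plate controls; inactive = the rest.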 Not all results are given here.
target: Mannose-6-phosphate isomerase (Homo sapiens) (UniProt P34949); assay: MPI enzyme activity enhancement – biochemical, fluorescence intensity, near-Km mannose 6-phosphate, primary screen (AID 1214); details: purified human PMI, coupled resazurin fluorescence, 20 min; at 20 µM; hits give high values; 1 = vehicle control, 0 substrate-free wells
Sequence (P34949 whole entry, looked up): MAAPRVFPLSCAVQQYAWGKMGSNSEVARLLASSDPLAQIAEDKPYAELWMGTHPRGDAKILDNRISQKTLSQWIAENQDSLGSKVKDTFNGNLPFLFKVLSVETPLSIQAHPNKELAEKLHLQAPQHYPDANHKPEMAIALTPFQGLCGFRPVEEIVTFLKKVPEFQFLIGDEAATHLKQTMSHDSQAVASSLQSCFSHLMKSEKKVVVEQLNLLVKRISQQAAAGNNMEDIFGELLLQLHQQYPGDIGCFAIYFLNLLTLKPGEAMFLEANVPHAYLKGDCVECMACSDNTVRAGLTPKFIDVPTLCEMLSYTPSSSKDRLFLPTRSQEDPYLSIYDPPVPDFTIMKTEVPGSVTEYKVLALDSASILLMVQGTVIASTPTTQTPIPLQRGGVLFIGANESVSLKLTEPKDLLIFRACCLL

Activation factor, inactive:
CCOC(=O)C1CCN(S(=O)(=O)c2cc(F)ccc2OC)CC1 1
COCCNc1nc2nonc2nc1N(C)Cc1ccc(C)cc1 0.9
Cc1ccc(NC(=O)CC(=O)Nc2ccc(C)cc2)cc1 1
CCOC(=O)C1=C(N)N(c2ccc(C)cc2)C2=C(C(=O)CCC2)C1c1cccs1 (stereo not drawn) 1
CN(C)/C=C(/C(=O)c1ccccc1Cl)S(C)(=O)=O 1
COC(=O)c1nc(NC(=O)c2ccc(C(C)(C)C)cc2)n[nH]1 1.1
CC(C)Oc1ccc(/C=C(\NC(=O)/C=C/c2ccco2)C(=O)NCCc2nc3ccccc3[nH]2)cc1 0.9
O=C(c1ccccc1)c1ccc(OCC(O)CN2CCCC2)cc1 (stereo not drawn) 1
COc1cc(S(=O)(=O)N2CCOCC2)ccc1NC(=O)COc1ccc(N(C)S(=O)(=O)c2ccc(C)cc2)cc1 1
Cc1cc(C#N)c(SCC(N)=O)nc1-c1ccc(F)cc1 1.1
CC1=NNC(=O)C1CCC(=O)N/N=C\c1cccc(Cl)c1 (stereo not drawn) 1
CCOC(=O)c1sc2nc(C)nc(SCC(N)=O)c2c1C 1.1
COC(=O)c1cc(NC(=O)c2nn(C)c(=O)c3ccccc23)cc(C(=O)OC)c1 1
CCC(C(=O)Nc1ccc(C(C)C)cc1)c1ccccc1 (stereo not drawn) 1
CC(C)(C)c1ccc(/C=C/C(=O)Nc2ncccn2)cc1 1
COC(=O)c1ccc(NC(=O)CSc2nncc3ccc(OC)c(OC)c23)cc1 1
COc1ccc(OCC(O)CNC(=O)Nc2ccc(Cl)cc2)cc1 (stereo not drawn) 0.9
Cc1ccc(CN2CCN(/N=C/c3cccnc3)CC2)c(C)c1 1.1
CCC(C)(C)NC(=O)CN(Cc1cccs1)C(=O)CNS(=O)(=O)c1ccc(F)cc1 1.1
COc1cccc(CC2(CO)CCCN(CC3=Cc4cc(OC)ccc4OC3)C2)c1 (stereo not drawn) 0.9
CC1CCN(c2ccc(C(=O)NCc3ccc4c(c3)OCO4)cc2[N+](=O)[O-])CC1 0.8
Cc1cccc(C2=N/C(=C/c3cccs3)C(=O)O2)c1 1
CCc1cc(C(=O)OC)c(NC(=O)CC2Sc3ccc(C(F)(F)F)cc3NC2=O)s1 (stereo not drawn) 0.9
Cc1ccc(C(=O)N/C(=C/c2ccc(-c3cccc([N+](=O)[O-])c3)o2)C(=O)NCCCN(C)C)cc1 1
COC(=O)NNC(=O)C1CCC(C)CC1 (stereo not drawn) 1.1
COC(=O)C(NS(=O)(=O)c1ccc(F)cc1)c1ccccc1 (stereo not drawn) 1
COc1ccc(Cl)cc1NC(=O)Cn1nc(-c2ccc(C)cc2)n(C)c1=S 1.1
CCc1ccc(N(CC(=O)Nc2sc3c(c2C(=O)OC)CCCC3)S(C)(=O)=O)cc1 0.8
CN(CCOc1ccc(Br)cc1)CC(=O)Nc1cccc(S(=O)(=O)NC2=NCCC2)c1 0.9
OCCC1CN(Cc2ccc3nsnc3c2)CCN1C1CCCCC1 (stereo not drawn) 0.9
O=C(CSc1nnc2ccc(-c3ccncc3)nn12)N1CCCCC1 1
COc1cccc(C(=O)NCCSc2ccc(Br)cc2)c1 1.1
N#CCOc1ccc(C2=NO[C@@H]3[C@@H]4C[C@@H]([C@H]5C(=O)N(c6ccc7c(c6)OCO7)C(=O)[C@@H]45)[C@H]23)cc1 0.9
Cn1cc(/C=C/C(=O)N2CCCC(C(=O)c3ccc(C(F)(F)F)cc3)C2)cn1 (stereo not drawn) 1
COc1ccc(CCCc2nnc(SCc3nc4ccccc4c(=O)[nH]3)n2C)cc1 1
CN(C)c1ccc(/C=N/NC(=O)C(O)c2ccc(Br)cc2)cc1 (stereo not drawn) 1
Nc1nc(NC(=O)/C=C/c2ccccc2)nn1-c1ccccc1 1
COc1ccc(OC)c(C(=O)c2ccc(C(=O)N3CCN(Cc4csc(C)n4)CC3)cc2)c1 1
O=C(Cc1ccccc1)NCC1OCCc2ccccc21 (stereo not drawn) 0.9
O=Cc1ccc(OCc2cn3ccccc3n2)cc1 1.1
CCCCC1S/C(=N/N=C/c2cccs2)NC1=O (stereo not drawn) 1.3
Cc1cc2oc(C(=O)Nc3c(C)n(C)n(-c4ccccc4)c3=O)c(C)c2cc1Cl 1.1
CN1CCC(=NNC(=O)c2ccc(N(Cc3ccc(Cl)cc3)S(C)(=O)=O)cc2)CC1 0.8

Reference: PubChem BioAssay AID1214 (Sanford-Burnham Center for Chemical Genomics, 2008)
